From PubChem BioAssay (NCI)
The panel holds about 83,000 compounds, 20% with a hit somewhere; the sample as a whole holds those more often.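 Step 1: grow cells in 96-well plates. Step 2: add test compound at a single concentration. Step 3: incubate 48 h. Step 4: record percent growth.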 Values without a mark were called inactive. Activity calls are given as the source filed them. How the source made its calls: active means growth percent below 10; inactive means the rest.

Each compound was assayed on SK-OV-3 ovarian (assay: NCI-60 one-dose screen, 48 h (100 = growth as untreated, 0 = no growth, -100 = all killed)). Conditions: 10 µM.
`CCOC(=O)c1cocc1C(=O)O` was tested, and the growth was 106%. `CC(C)(C)c1nn(-c2ccccc2)c2c1CC1(CN2Cc2ccc(Cl)cc2)C(=O)c2ccccc2C1=O` showed a growth of 93.3%. In the case of `NC(N)=N/N=C(\N=Nc1ccccc1)c1ccc(Cl)cc1`, the growth is reported as 55.5%. With `O=C(c1ccccc1)N(C(=O)c1ccccc1)N1CCCC1` the growth was 109%. For `COC1=CC(=O)OC(c2ccc(OC)cc2)C1` (stereo not given), the growth was 117%. Compound `Cc1nn(-c2ccccc2)c2nc(Cl)c(C=O)c(-c3ccccc3)c12` has a growth of 116%. Work on `COC(=O)CC[C@@H](C)[C@H]1CC[C@H]2[C@@H]3CC[C@@H]4C[C@H](O)CC[C@]4(C)[C@H]3C[C@H](O)[C@]12C` yielded a growth of 111%. `COc1ccc(C(=O)CC(CC(=O)c2ccc(OC)cc2)c2c(C)nn(-c3ccccc3)c2Cl)cc1` was tested, and the growth was 109%. `CCOc1ccccc1/C=N\N=C(\N)N/N=C/c1ccccc1OCC` showed a growth of 10.3%. `Cc1cc(Br)nnc1Br` showed a growth of 101%. With `COc1ccc2c(c1)C(CC(=O)NN)CCC2` (stereo not given) the growth was 115%. `COc1ccccc1N1CCCSC1=Nc1ccccc1` showed a growth of 113%. For `CCCCCCCCCCCC[n+]1c(C)cc(N)c2ccccc21`, the growth was -2.73% (active). `Cc1ccc(C(SCC(N)C(=O)O)(c2ccc(C)cc2)c2ccc(C)cc2)cc1` (stereo not given) gave a growth of 26%. With `CC1OC2CC(=O)OC2C2=C1C(=O)c1c(O)c3c(c(O)c1C2=O)C1CC(O)C3(O)C(C)O1` (stereo not given) the growth was 8.13% (active). For `O=C1c2ccccc2C(=O)N1CCCCNc1ccccc1`, the growth was 113%. Compound `Fc1ccc(C(c2ccc(F)cc2)C(Cl)Cl)cc1` has a growth of 106%. `CCCCN1C(=O)CC(SC2CC(=O)N(CCCC)C2=O)C1=O` (stereo not given) was tested, and the growth was 111%. Compound `O=[N+]([O-])c1ccc(NCSc2ccc(Cl)cc2)cc1` has a growth of 109%. With `CN(C)c1nc(N)c2nccnc2n1` the growth was 110%. In the case of `CCn1c2ccc(O)cc2c2c(C)c3c[n+](C)ccc3c(C)c21`, the growth is reported as 71.2%. Compound `C=C1CCC2(C#N)[C@H]3[C@H](CC[C@@H]2C)[C@@H](C)C[C@@H](CC(C)(C)NC(=O)CN2CCC2=O)[C@H]13` (stereo not given in full) has a growth of 89.7%. Compound `COc1cc(C2CC(c3cc(Cl)c(C)cc3O)=NN2c2ccc(S(N)(=O)=O)cc2)cc(OC)c1OC` (stereo not given) has a growth of 14.5%.

What follows are compounds tested on IGROV1 ovarian in the same assay as above. Conditions: 10 µM.
With `CC1(C)N=C(N)N=C(N)N1c1cccc(C#N)c1` the growth was 42.6%. `Nc1cc(-c2ccc(Cl)cc2)nn1-c1nc2ccccc2nc1Cc1ccccc1` showed a growth of 94.9%. `O=C(N/N=C/c1cc([N+](=O)[O-])ccc1O)c1cccc2ccccc12` was tested, and the growth was 39.8%. Work on `O=C1/C(=C/c2cccc(F)c2)Cc2ccccc21` yielded a growth of 99.6%. Compound `CCN1C(=O)CC(SC2CC(=O)N(CC)C2=O)C1=O` (stereo not given) has a growth of 107%. With `COc1cc2nc(SCC(=O)Nc3cc(OC)c(OC)c(OC)c3)n(Cc3ccccc3)c(=O)c2cc1OC` the growth was 75.5%. `CN(C)c1ccc(/C=N/NC(=O)c2cccc3ccccc23)c(Cl)c1` showed a growth of 46.1%. `CCOC(=O)c1cocc1C(=O)O` was tested, and the growth was 113%. `NC(N)=N/N=C(\N=Nc1ccccc1)c1ccc(Cl)cc1` showed a growth of 46.3%. In the case of `COc1ccc(C(=O)CC(CC(=O)c2ccc(OC)cc2)c2c(C)nn(-c3ccccc3)c2Cl)cc1`, the growth is reported as 104%. In the case of `CC1OC2CC(=O)OC2C2=C1C(=O)c1c(O)c3c(c(O)c1C2=O)C1CC(O)C3(O)C(C)O1` (stereo not given), the growth is reported as -36.7% (active). `O=C1c2ccccc2C(=O)N1CCCCNc1ccccc1` showed a growth of 141%. In the case of `CCn1c2ccc(O)cc2c2c(C)c3c[n+](C)ccc3c(C)c21`, the growth is reported as 53.8%. `C=C1CCC2(C#N)[C@H]3[C@H](CC[C@@H]2C)[C@@H](C)C[C@@H](CC(C)(C)NC(=O)CN2CCC2=O)[C@H]13` (stereo not given in full) gave a growth of 28.7%. In the case of `COc1cc(C2CC(c3cc(Cl)c(C)cc3O)=NN2c2ccc(S(N)(=O)=O)cc2)cc(OC)c1OC` (stereo not given), the growth is reported as 3.35% (active).

The compounds below were run on OVCAR-3 ovarian in the same assay as above. Conditions: 10 µM.
With `CSc1nc(S(C)(=O)=O)nc2[nH]c(=O)[nH]c12` the growth was 115%. For `CC1(C)N=C(N)N=C(N)N1c1cccc(C#N)c1`, the growth was 60.7%. Compound `O=C(N/N=C/c1cc([N+](=O)[O-])ccc1O)c1cccc2ccccc12` has a growth of 27.2%. With `O=c1c(Br)ccc(Br)cc1Br` the growth was -94.8% (active). Work on `CC(=O)COc1ccc(Cl)cc1Cl` yielded a growth of 120%. In the case of `Cc1cn(-c2cc(F)cc(NC(=O)c3ccc(C)c(Nc4nccc(-c5cccnc5)n4)c3)c2)cn1`, the growth is reported as -30.9% (active). `O=C(O)Cc1ccc(O)c(O)c1` showed a growth of 108%. `O=C1OC(C(Cl)(Cl)Cl)OC1C(Cl)(Cl)Cl` (stereo not given) showed a growth of 109%. `CCN1C(=O)CC(SC2CC(=O)N(CC)C2=O)C1=O` (stereo not given) was tested, and the growth was 107%. With `Cc1ccc(C2NC(=S)N3C(c4ccc(C)cc4)NC(=S)N23)cc1` (stereo not given) the growth was -20% (active). `COc1cc2nc(SCC(=O)Nc3cc(OC)c(OC)c(OC)c3)n(Cc3ccccc3)c(=O)c2cc1OC` showed a growth of 69.7%. For `Cc1c(C(N)=O)sc2c1c(=O)n(Cc1ccccc1)c1nnc(-c3ccc(Br)cc3)n21`, the growth was 49.5%. `Nc1nc(N)c(N)c(Nc2ccc(CCO)cc2)n1` gave a growth of 107%. `CN(C)c1ccc(/C=N/NC(=O)c2cccc3ccccc23)c(Cl)c1` was tested, and the growth was -17.4% (active). `COc1ccc(-c2nn(-c3cccc(Cl)c3)cc2-c2c(C#N)c(N)n(N)c(=O)c2C#N)cc1` gave a growth of 72.4%. With `CCOC(=O)c1cocc1C(=O)O` the growth was 103%. With `CC(C)(C)c1nn(-c2ccccc2)c2c1CC1(CN2Cc2ccc(Cl)cc2)C(=O)c2ccccc2C1=O` the growth was 78.1%. With `NC(N)=N/N=C(\N=Nc1ccccc1)c1ccc(Cl)cc1` the growth was 12.6%. Work on `O=C(c1ccccc1)N(C(=O)c1ccccc1)N1CCCC1` yielded a growth of 110%. For `Cc1nn(-c2ccccc2)c2nc(Cl)c(C=O)c(-c3ccccc3)c12`, the growth was 106%. For `COC(=O)CC[C@@H](C)[C@H]1CC[C@H]2[C@@H]3CC[C@@H]4C[C@H](O)CC[C@]4(C)[C@H]3C[C@H](O)[C@]12C`, the growth was 102%. In the case of `COc1ccc(C(=O)CC(CC(=O)c2ccc(OC)cc2)c2c(C)nn(-c3ccccc3)c2Cl)cc1`, the growth is reported as 115%. `CCOc1ccccc1/C=N\N=C(\N)N/N=C/c1ccccc1OCC` was tested, and the growth was 7.41% (active). `Cc1cc(Br)nnc1Br` showed a growth of 112%. In the case of `COc1ccc2c(c1)C(CC(=O)NN)CCC2` (stereo not given), the growth is reported as 112%. Compound `COc1ccccc1N1CCCSC1=Nc1ccccc1` has a growth of 94.1%. `CCCCCCCCCCCC[n+]1c(C)cc(N)c2ccccc21` was tested, and the growth was 18%. `Cc1ccc(C(SCC(N)C(=O)O)(c2ccc(C)cc2)c2ccc(C)cc2)cc1` (stereo not given) was tested, and the growth was -42.6% (active). `CC1OC2CC(=O)OC2C2=C1C(=O)c1c(O)c3c(c(O)c1C2=O)C1CC(O)C3(O)C(C)O1` (stereo not given) was tested, and the growth was -34.1% (active). With `O=C1c2ccccc2C(=O)N1CCCCNc1ccccc1` the growth was 91%. Work on `Fc1ccc(C(c2ccc(F)cc2)C(Cl)Cl)cc1` yielded a growth of 105%. `CCCCN1C(=O)CC(SC2CC(=O)N(CCCC)C2=O)C1=O` (stereo not given) showed a growth of 106%. Compound `O=[N+]([O-])c1ccc(NCSc2ccc(Cl)cc2)cc1` has a growth of 106%. `CN(C)c1nc(N)c2nccnc2n1` gave a growth of 105%. For `CCn1c2ccc(O)cc2c2c(C)c3c[n+](C)ccc3c(C)c21`, the growth was 37.8%. `C=C1CCC2(C#N)[C@H]3[C@H](CC[C@@H]2C)[C@@H](C)C[C@@H](CC(C)(C)NC(=O)CN2CCC2=O)[C@H]13` (stereo not given in full) gave a growth of 65.6%. `COc1cc(C2CC(c3cc(Cl)c(C)cc3O)=NN2c2ccc(S(N)(=O)=O)cc2)cc(OC)c1OC` (stereo not given) was tested, and the growth was 20.7%.
